Assay results taken from PubChem BioAssay.
Potency and affinity values are given separately. Calls of active or inactive are those of the source. A call without a number means that no potency is given here. Unless noted, the limit is not given here; nearly all actives have IC50 up to about 0.98 µM.

What follows are compounds tested against Calcium-dependent protein kinase 1 (Plasmodium falciparum (isolate 3D7)) (UniProt P62344) (assay: PfCDPK1 kinase inhibitors, biochemical, TCAMS library (AID 1159585;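 also: inhibitors leave more ATP so luminescence rises with inhibition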)). Conditions: recombinant PfCDPK1, Kinase-Glo ATP depletion luminescence.
Chain of Calcium-dependent protein kinase 1 (Plasmodium falciparum (isolate 3D7)) (P62344 whole entry, looked up): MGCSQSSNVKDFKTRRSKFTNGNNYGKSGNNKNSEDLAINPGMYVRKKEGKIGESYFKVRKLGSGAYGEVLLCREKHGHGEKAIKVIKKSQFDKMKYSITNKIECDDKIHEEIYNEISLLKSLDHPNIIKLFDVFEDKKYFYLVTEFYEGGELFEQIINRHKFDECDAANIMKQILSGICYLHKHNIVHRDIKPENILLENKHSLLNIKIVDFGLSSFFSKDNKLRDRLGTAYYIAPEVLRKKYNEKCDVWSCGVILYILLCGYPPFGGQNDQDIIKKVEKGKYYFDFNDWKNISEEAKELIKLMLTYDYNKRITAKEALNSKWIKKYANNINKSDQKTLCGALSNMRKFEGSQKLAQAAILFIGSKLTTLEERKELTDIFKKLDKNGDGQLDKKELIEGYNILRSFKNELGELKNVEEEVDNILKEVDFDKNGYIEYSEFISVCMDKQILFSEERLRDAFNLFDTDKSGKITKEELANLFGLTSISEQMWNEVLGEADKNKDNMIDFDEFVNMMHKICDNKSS

Row | Compound | outcome
1 | CCCCC(NCC)c1ccc(OCCOc2ccc(C(CCCC)NCC)cc2)cc1 (stereo not given) | inactive
2 | CC(C)(C)c1ccc(CN2CCCCC(NC(=O)c3cc(-c4ccccc4Cl)cs3)C2)cc1 (stereo not given) | inactive
3 | CN(C)Cc1cccc(-c2ccc(NC(=O)c3ccc4c(=O)n(CC5CCCO5)cnc4c3)cc2)c1 (stereo not given) | inactive
4 | CC1CCN(CC[C@H]2CCCN2S(=O)(=O)c2cccc(NC(=O)c3ccc(-c4ccc(Cl)cc4)o3)c2)CC1 | inactive
5 | CCOC(=O)C1=C(C)NC2=C(C(=O)CC(C)(C)C2)C1c1ccc(Cl)cc1 (stereo not given) | inactive
6 | CCn1cnc2c(N3CCCS3(=O)=O)cc(C(=O)N[C@@H](Cc3ccccc3)[C@H](O)CNC(C)(C)c3cccc(C(F)(F)F)c3)cc21 | inactive
7 | Cc1ccc2[nH]c(C3CCCNC3)c(-c3ccncc3)c2c1 (stereo not given) | inactive
8 | COC(=O)[C@@H](NC(=O)[C@H](CC(C)C)Nc1ccc(C#N)c2ccccc12)c1ccc(O)cc1 | inactive
9 | CCC(C)Oc1ccc(CCCON2C(N)=NC(N)=NC2(C)C)cc1 (stereo not given) | inactive
10 | C[C@H]1CN(Cc2cccc(-c3cc(CNC(=O)c4cccc(CN5CCN(CCOc6ccccc6)CC5)c4)ccc3F)c2)CCN1 | inactive
11 | O=C1CCCN1CCCNCc1cccc(-c2ccc(-c3nc4ccccc4[nH]3)s2)c1 | inactive
12 | CC(=O)N[C@H](C(=O)Nc1cccc(-c2ccc(-c3nc4c(C)cccc4[nH]3)s2)c1)C(C)C | inactive
13 | O=C(Cc1cccc(Cl)c1)Nc1cccc(-c2c[nH]c3nc(Nc4cccc(O)c4)ncc23)c1 | inactive
14 | CC(C)CNC(=O)c1cncc(-c2ccc(CN3CCC(N4CCCC4)CC3)cc2)c1 | inactive
15 | O=C(Nc1ccccc1Cc1ccccc1)c1ccccc1C(F)(F)F | inactive
16 | CC(C)CCN1CCC(Oc2ccc(NC(=O)c3cccs3)cc2Cl)CC1 | inactive
17 | CNC(=O)c1cnc(Nc2ccc(N3CCN(C)CC3)c(C)c2)nc1NC | inactive
18 | O=C(Nc1ccc(N2CCNCC2)nc1)c1oc(-c2ccccc2)nc1C(F)(F)F | inactive
19 | Cc1ccc2nc(C)cc(NN=Cc3ccc([N+](=O)[O-])cc3)c2c1 | inactive
20 | CN1CCN(CCCN(Cc2csc(-c3ccc(CNCc4ccccc4)cc3)n2)C(=O)Nc2ccc3ccccc3c2)CC1 | inactive

Row | Compound | outcome
21 | CCOc1ccccc1N1CCN(CCCNC(=O)/C(=C/C=C/c2cc3cc(Cl)c(Cl)cc3[nH]2)OC)CC1 | inactive
22 | CC(O)C1CCCCN1C(=O)c1cccc(-c2cccc(-c3nc4ccc(F)cc4[nH]3)c2)c1 (stereo not given) | inactive
23 | COc1cc(CN2CCC(NC(=O)[C@H](Cc3ccccc3)NC(=O)Nc3ccc(Oc4ccccc4)cc3)C2)ccc1O (stereo not given in full) | inactive
24 | COc1ccc(CNC2CCCC2)cc1-c1ccc(S(=O)(=O)NCCN2CCCC2)s1 | inactive
25 | CS(=O)(=O)CCOCc1ccc(-c2ccc3ncnc(Nc4ccc(OCc5cccc(F)c5)c(Cl)c4)c3c2)o1 | inactive
26 | Oc1ccc(Nc2ccnc3cc(Cl)ccc23)cc1 | inactive
27 | CC[C@H]1CN(Cc2cccc(O)c2)CC[C@H]1CCCc1ccnc2ccc(O)cc12 | inactive
28 | COc1ccc(Nc2nc(NC3CCCC3)cc(-c3ccc(OC)cc3)n2)cc1 | inactive
29 | Cc1cc(N2CCCC2=O)ccc1-c1ccc(C(=O)N2CCC(Oc3cccc(Cl)c3)CC2)cc1 | inactive
30 | Cc1[nH]c2ccc(NS(C)(=O)=O)cc2c1C1CCN(CCC2CCN(C(=O)/C=C/c3ccc(Cl)c(Cl)c3)CC2)CC1 | inactive
31 | O=[N+]([O-])c1ccc(Nc2nc(NN=Cc3ccc(-c4ccc([N+](=O)[O-])cc4)o3)nc(Nc3ccccc3)n2)cc1 | inactive
32 | COc1cccc(Nc2nc(C)cc(NCc3ccc(-c4c(C)noc4C)cc3)n2)c1 | inactive
33 | CC(C)CCNC(=O)[C@@H]1[C@H]2C(=O)N(C3CCCCC3)C(=O)[C@H]2[C@H]2C=C[C@@H]3C(c4ccc(C(C)(C)C)cc4)=NO[C@@H]3N21 | inactive
34 | COc1ccc(-c2cccc(NC(=O)c3cccc(C#N)c3)c2)cc1CN1CCN(C)CC1 | inactive
35 | COc1ccc2nccc(N3CCC(SCCNS(=O)(=O)c4ccc5c(c4)NC(=O)CS5)C3)c2n1 (stereo not given) | inactive
36 | CC[C@H](C)CNC(=O)c1cncc(-c2cccc(CNCCCc3ccccc3)c2)c1 | inactive
37 | Cn1c(NC2=NC3(c4ccccn4)N=C(Nc4nc5ccccc5n4C)NC3(c3ccccn3)N2)nc2ccccc21 (stereo not given) | inactive
38 | Cc1cccc2[nH]c(-c3ccc(-c4cccc(CNCCN(C)C)c4)cc3)nc12 | inactive
39 | CCn1nc(C(=O)NC2CCOc3ccccc32)c2ccccc2c1=O (stereo not given) | inactive
40 | CC(Nc1ccnc2cc(Cl)ccc12)c1ccc(S(N)(=O)=O)cc1 (stereo not given) | inactive

The compounds below were run against Plasmodium falciparum protein kinase 6 (PK6, PF3D7_1337100) (UniProt Q8IDW1) (assay: PfPK6 kinase inhibitors, biochemical, TCAMS library (AID 1159586; call rule not given here)). Conditions: recombinant PfPK6, Kinase-Glo ATP depletion luminescence.
Chain of Plasmodium falciparum protein kinase 6 (PK6, PF3D7_1337100) (Q8IDW1 1-305): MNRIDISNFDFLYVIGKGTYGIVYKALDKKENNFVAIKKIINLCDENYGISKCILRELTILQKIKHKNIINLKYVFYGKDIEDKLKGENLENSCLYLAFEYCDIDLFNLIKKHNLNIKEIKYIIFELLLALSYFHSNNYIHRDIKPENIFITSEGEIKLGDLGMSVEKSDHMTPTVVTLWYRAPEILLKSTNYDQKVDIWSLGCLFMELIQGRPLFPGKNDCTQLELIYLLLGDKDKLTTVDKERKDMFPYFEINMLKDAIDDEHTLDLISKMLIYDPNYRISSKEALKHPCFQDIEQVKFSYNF

Row | Compound | outcome
41 | CCCCC(NCC)c1ccc(OCCOc2ccc(C(CCCC)NCC)cc2)cc1 (stereo not given) | inactive
42 | CC(C)(C)c1ccc(CN2CCCCC(NC(=O)c3cc(-c4ccccc4Cl)cs3)C2)cc1 (stereo not given) | inactive
43 | CN(C)Cc1cccc(-c2ccc(NC(=O)c3ccc4c(=O)n(CC5CCCO5)cnc4c3)cc2)c1 (stereo not given) | inactive
44 | CC1CCN(CC[C@H]2CCCN2S(=O)(=O)c2cccc(NC(=O)c3ccc(-c4ccc(Cl)cc4)o3)c2)CC1 | inactive
45 | CCOC(=O)C1=C(C)NC2=C(C(=O)CC(C)(C)C2)C1c1ccc(Cl)cc1 (stereo not given) | inactive
46 | CCn1cnc2c(N3CCCS3(=O)=O)cc(C(=O)N[C@@H](Cc3ccccc3)[C@H](O)CNC(C)(C)c3cccc(C(F)(F)F)c3)cc21 | inactive
47 | Cc1ccc2[nH]c(C3CCCNC3)c(-c3ccncc3)c2c1 (stereo not given) | inactive
48 | COC(=O)[C@@H](NC(=O)[C@H](CC(C)C)Nc1ccc(C#N)c2ccccc12)c1ccc(O)cc1 | inactive
49 | CCC(C)Oc1ccc(CCCON2C(N)=NC(N)=NC2(C)C)cc1 (stereo not given) | inactive
50 | C[C@H]1CN(Cc2cccc(-c3cc(CNC(=O)c4cccc(CN5CCN(CCOc6ccccc6)CC5)c4)ccc3F)c2)CCN1 | inactive
51 | O=C1CCCN1CCCNCc1cccc(-c2ccc(-c3nc4ccccc4[nH]3)s2)c1 | inactive
52 | CC(=O)N[C@H](C(=O)Nc1cccc(-c2ccc(-c3nc4c(C)cccc4[nH]3)s2)c1)C(C)C | inactive
53 | O=C(Cc1cccc(Cl)c1)Nc1cccc(-c2c[nH]c3nc(Nc4cccc(O)c4)ncc23)c1 | inactive
54 | CC(C)CNC(=O)c1cncc(-c2ccc(CN3CCC(N4CCCC4)CC3)cc2)c1 | inactive
55 | O=C(Nc1ccccc1Cc1ccccc1)c1ccccc1C(F)(F)F | inactive
56 | CC(C)CCN1CCC(Oc2ccc(NC(=O)c3cccs3)cc2Cl)CC1 | inactive
57 | CNC(=O)c1cnc(Nc2ccc(N3CCN(C)CC3)c(C)c2)nc1NC | inactive
58 | O=C(Nc1ccc(N2CCNCC2)nc1)c1oc(-c2ccccc2)nc1C(F)(F)F | inactive
59 | Cc1ccc2nc(C)cc(NN=Cc3ccc([N+](=O)[O-])cc3)c2c1 | inactive
60 | CN1CCN(CCCN(Cc2csc(-c3ccc(CNCc4ccccc4)cc3)n2)C(=O)Nc2ccc3ccccc3c2)CC1 | inactive

Row | Compound | outcome
61 | CCOc1ccccc1N1CCN(CCCNC(=O)/C(=C/C=C/c2cc3cc(Cl)c(Cl)cc3[nH]2)OC)CC1 | inactive
62 | CC(O)C1CCCCN1C(=O)c1cccc(-c2cccc(-c3nc4ccc(F)cc4[nH]3)c2)c1 (stereo not given) | inactive
63 | COc1cc(CN2CCC(NC(=O)[C@H](Cc3ccccc3)NC(=O)Nc3ccc(Oc4ccccc4)cc3)C2)ccc1O (stereo not given in full) | inactive
64 | COc1ccc(CNC2CCCC2)cc1-c1ccc(S(=O)(=O)NCCN2CCCC2)s1 | inactive
65 | CS(=O)(=O)CCOCc1ccc(-c2ccc3ncnc(Nc4ccc(OCc5cccc(F)c5)c(Cl)c4)c3c2)o1 | inactive
66 | Oc1ccc(Nc2ccnc3cc(Cl)ccc23)cc1 | inactive
67 | CC[C@H]1CN(Cc2cccc(O)c2)CC[C@H]1CCCc1ccnc2ccc(O)cc12 | inactive
68 | COc1ccc(Nc2nc(NC3CCCC3)cc(-c3ccc(OC)cc3)n2)cc1 | inactive
69 | Cc1cc(N2CCCC2=O)ccc1-c1ccc(C(=O)N2CCC(Oc3cccc(Cl)c3)CC2)cc1 | inactive
70 | Cc1[nH]c2ccc(NS(C)(=O)=O)cc2c1C1CCN(CCC2CCN(C(=O)/C=C/c3ccc(Cl)c(Cl)c3)CC2)CC1 | inactive
71 | O=[N+]([O-])c1ccc(Nc2nc(NN=Cc3ccc(-c4ccc([N+](=O)[O-])cc4)o3)nc(Nc3ccccc3)n2)cc1 | inactive
72 | COc1cccc(Nc2nc(C)cc(NCc3ccc(-c4c(C)noc4C)cc3)n2)c1 | inactive
73 | CC(C)CCNC(=O)[C@@H]1[C@H]2C(=O)N(C3CCCCC3)C(=O)[C@H]2[C@H]2C=C[C@@H]3C(c4ccc(C(C)(C)C)cc4)=NO[C@@H]3N21 | inactive
74 | COc1ccc(-c2cccc(NC(=O)c3cccc(C#N)c3)c2)cc1CN1CCN(C)CC1 | inactive
75 | COc1ccc2nccc(N3CCC(SCCNS(=O)(=O)c4ccc5c(c4)NC(=O)CS5)C3)c2n1 (stereo not given) | inactive
76 | CC[C@H](C)CNC(=O)c1cncc(-c2cccc(CNCCCc3ccccc3)c2)c1 | inactive
77 | Cn1c(NC2=NC3(c4ccccn4)N=C(Nc4nc5ccccc5n4C)NC3(c3ccccn3)N2)nc2ccccc21 (stereo not given) | inactive
78 | Cc1cccc2[nH]c(-c3ccc(-c4cccc(CNCCN(C)C)c4)cc3)nc12 | inactive
79 | CCn1nc(C(=O)NC2CCOc3ccccc32)c2ccccc2c1=O (stereo not given) | inactive
80 | CC(Nc1ccnc2cc(Cl)ccc12)c1ccc(S(N)(=O)=O)cc1 (stereo not given) | inactive
